Bioassay records deposited in PubChem by National Center for Advancing Translational Sciences (NCATS).
Sfp inh: inhibitors of Bacillus subtilis Sfp phosphopantetheinyl transferase; actives 3.5% (n = 310,000); Potency, µM, actives largely listed as inhibitors; Biochemical Sfp PPTase activity, qHTS;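 note: the enzyme is Sfp with the accession as filed and its product quenches rhodamine fluorescence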
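Fluorescence-quenching assay: 15 nM Sfp-PPTase preincubated 15 min at room temperature with compound, then 5 uM rhodamine-CoA and 12.5 uM BHQ-2-labelled YbbR peptide added. Fluorescence (ex 525/em 598 nm) read at start and after 30 min; difference gives rate.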
rTrxR1 inhibitor: inhibitors of rat thioredoxin reductase 1 | actives 1% (n = 390,000) | Potency, µM (highest dose often 114 µM), usual class: inhibitors | AID 588453 | O89049 | recombinant rTrxR1, NADPH fluorescence consumption, selenite substrate; note: nearly all actives have a fitted effect of over 65% in size
Target sequence (O89049 whole entry, looked up): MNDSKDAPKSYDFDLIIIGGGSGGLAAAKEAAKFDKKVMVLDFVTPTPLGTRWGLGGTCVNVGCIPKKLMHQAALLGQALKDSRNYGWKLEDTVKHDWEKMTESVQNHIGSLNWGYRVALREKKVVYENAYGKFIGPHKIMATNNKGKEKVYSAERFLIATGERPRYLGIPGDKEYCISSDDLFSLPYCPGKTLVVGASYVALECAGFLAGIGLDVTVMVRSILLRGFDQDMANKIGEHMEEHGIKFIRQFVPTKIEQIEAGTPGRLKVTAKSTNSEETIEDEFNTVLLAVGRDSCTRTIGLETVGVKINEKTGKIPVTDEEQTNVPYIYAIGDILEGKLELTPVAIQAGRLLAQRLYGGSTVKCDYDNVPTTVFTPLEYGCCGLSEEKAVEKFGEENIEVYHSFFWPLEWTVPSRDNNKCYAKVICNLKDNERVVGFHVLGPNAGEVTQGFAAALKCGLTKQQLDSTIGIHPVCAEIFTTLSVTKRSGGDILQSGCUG
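Rat TrxR1 (90 nM in the dispensed reagent) was pre-reduced with 400 uM NADPH for 5 min at room temperature, then incubated with compound for 15 min. After 400 uM selenite was added, NADPH fluorescence (Ex 340/Em 450 nm) was followed for 8 min.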
GCN5L2 inh: blocks human GCN5L2 histone acetyltransferase; Q92830; actives 0.21% (n = 390,000); Potency, µM (doses to about 58.9 µM), usual class: inhibitors; GCN5L2 HAT assay, ThioGlo1 CoA-SH fluorescence; AID 504327
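ThioGlo1-coupled HAT assay: 20nM GCN5L2, 70uM acetyl-CoA, 75uM H3(1-25) peptide, pH 7.5. Fluorescence read at 340/540nm at start and after 20 min at room temperature.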
TrxR1 substrate: is turned over as a substrate by rat TrxR1; actives 0.01% (n = 390,000); O89049; Potency, µM (doses to about 114 µM); purified TrxR1 substrate turnover, NADPH consumption readout; note: nearly all actives have a fitted effect of over 50% in size
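Rat TrxR1, dispensed at 90 nM, was prereduced with 400 uM NADPH (final) for 5 min at ~22 deg C, then incubated with compound 15 min before 400 uM selenite. A first-read NADPH fluorescence drop versus no-compound background flagged substrates.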
VDR inh: inhibitors of human vitamin D receptor. actives 0.93% (n = 400,000). AID 504847. VDR-SRC2-3 peptide fluorescence polarization, 2 h. P11473. Potency, µM, hits mostly inhibitors
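Inhibition of the VDR/SRC2-3 peptide interaction is quantified by fluorescence polarization. Compounds (23 nl, pintool) incubate with the reagents for 2 hours at ambient room temperature.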
GLS inh: inhibitors of human glutaminase (GLS) | O94925 | GLS enzymatic activity, qHTS titration | Potency, µM (titrated, usually from 45.5 µM), most hits filed as inhibitors | actives 0.21% (n = 410,000)
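hKGA; 45 mM KH2PO4 pH 8.2 + 0.02% Tween-20; cpd via pin tool; 1 mM Gln soln; GluOx/HRP/Amplex Red; RT 30 min; fluor. t0 & final.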
A number is an active result; n = inactive; u = inconclusive; x = no result shown; ! = repeats disagree. In the library only some 3.8% were active in any assay of this set; here they are far more common. Calls come from the whole dose curve; as a rule, active = well fitted curve in the direction sought with a large enough effect; inconclusive = small, poorly fitted or top-dose-only effect, or another doubt; inactive = no such curve, though single readings can be large; an effect the other way counts as inactive or inconclusive.

SMILES | Sfp inh | rTrxR1 inhibitor | GCN5L2 inh | TrxR1 substrate | VDR inh | GLS inh
N#C/C(=C/c1ccc(Br)o1)C(N)=S | 35µM | x | n | x | x | x
CCN1C(=O)N[C@@H](c2cccc(C(F)(F)F)c2)[C@H](C(=O)OC)[C@H]1C | n | n | x | n | n | n
S=c1[nH]nc(-c2cc(-c3ccccn3)nc3ccccc23)o1 | n | 56.2µM | n | n | n | n
CC(C)C(=O)N(c1cc2sc(=O)oc2c2ccccc12)S(=O)(=O)c1cccs1 | 10µM | n | n | n | 35.5µM | n
O=S(=O)(CCN1CCN(C(c2ccccc2)c2ccccc2)CC1)C(F)(F)F | n | 1.6µM | n | n | u | n
O=C(Nc1cccc(Cl)c1)OCC#CCCl | u | x | u | x | 3.55µM | x
COc1cc(O)c(C(=O)/C=C/c2ccccc2)c(OC)c1 | n | n | n | n | 14.1µM | n
CSC1=N/C(=C\c2ccc(F)cc2)C(=O)S1 | n | n | n | n | n | n
O=C(CSc1nccc(=O)[nH]1)c1c[nH]c2ccccc12 | n | n | n | n | n | n
O=C(NCc1ccccc1)N(Cc1cc2cc3c(cc2[nH]c1=O)OCO3)CC1CCCO1 (stereo not drawn) | n | n | n | n | n | n
CN1CCC(N(C)S(=O)(=O)c2ccc(NC(=O)COc3ccc(Br)cc3Cl)cc2)CC1 | x | n | n | u | n | n
CCCc1cc(=O)oc2c3c(cc(OCC(=O)NCc4ccccn4)c12)OC(C)(C)CC3 | n | u | n | n | n | n
Cc1cccc(OCC(=O)NCc2ccc(F)cc2)c1 | n | n | n | n | n | n
CCOc1ccc(N(CC(=O)NC2CCCC2)S(=O)(=O)c2c(C)noc2C)cc1 | n | n | n | n | n | n
CCn1cc(CNCc2ccc(OCC(O)CN(C)Cc3ccccc3)cc2)cn1 (stereo not drawn) | n | n | n | n | n | u
Cc1cccc(N(CC(=O)NCCSCc2ccco2)S(=O)(=O)c2ccccc2)c1 | 56µM | 11µM | n | n | n | n
Oc1[nH]c2ccccc2c1N=Nc1nc(Nc2ccccc2)nc(N2CCOCC2)n1 | 15.8µM | n | n | n | n | n
CC1(C)Cc2c(c(N3CCOCC3)nc3sc(C(=O)N4CCCCC4)c(N)c23)CO1 | 16µM | n | n | n | u | n
Clc1ccc(-c2csc(NNC3=NCCCCC3)n2)cc1 | 56µM | n | n | n | 50µM | n
O=C(O)CCc1ccc(-c2cccs2)n1NC(=O)c1ccc(Cl)cc1 | 25µM | n | n | n | n | u
COc1ccc(OC)c(C2CC(=O)N3CN(c4ccccc4F)CSC3=C2C#N)c1 (stereo not drawn) | u | u | 8.9µM | n | 35µM | n
CCN(CC)CCCNC(=O)Cn1ncc2c(=O)oc3ccc(C)cc3c21 | n | n | n | n | n | n
CO/N=C/c1c(-c2ccc(Cl)cc2)nc2cc(C)ccn12 | n | n | n | n | n | n
COc1ccc(-c2cnc3c(c2)CCC3(C#N)C#N)cc1 | n | n | n | n | 79µM | n
CCn1ncc(C2=NOC(C(=O)N3CCC(C(N)=O)CC3)C2)c1C (stereo not drawn) | n | n | n | n | n | n
SMILES | Sfp inh | rTrxR1 inhibitor | GCN5L2 inh | TrxR1 substrate | VDR inh | GLS inh
Cc1ccc(NC2=CC(=O)C(=O)c3ccccc32)cc1 | n | n | n | n | n | n
CC(C)(C)SCCNC(=O)CSCc1ccc([N+](=O)[O-])cc1 | n | n | 1.8µM | n | n | n
O=C(NCc1ccco1)C1CC(O)CN1C(=O)Nc1ccccc1 (stereo not drawn) | n | n | n | n | n | n
NC(=O)/C(=C/c1ccco1)C(N)=S | 18µM | u | n | n | n | n
Cc1cc(C)nc(Sc2ncnc(N)c2[N+](=O)[O-])n1 | 50µM | 11µM | n | n | n | n
COc1cc(/C=C/c2ccc(O)cc2)cc(OC)c1 | 56µM | n | n | n | n | n
O=C1/C(=C/c2ccccc2)SC(=S)N1C1CCS(=O)(=O)C1 (stereo not drawn) | n | n | n | n | n | n
CCn1c(C)[n+](CCCS(=O)(=O)[O-])c2cc(Cl)c(Cl)cc21 | n | n | n | n | n | n
Cn1nnnc1SCC1=C(C(=O)O)N2C(=O)C(NC(=O)C(O)c3ccccc3)C2SC1 (stereo not drawn) | n | x | n | x | 50.1µM | x
CCOC(=O)C1C(c2cc(OC)c(OC)c(OC)c2)NC(=S)NC1(O)C(F)(F)F (stereo not drawn) | 79µM | n | n | n | n | n
COc1ccccc1Nc1nc(-c2cccc([N+](=O)[O-])c2)nc2ccccc12 | 79µM | n | n | n | n | n
CC(C)CCNC(=O)c1ccc2c(c1)NC(=O)C(CS(=O)(=O)Cc1cccc(Br)c1)N2 (stereo not drawn) | x | n | n | n | n | n
Cc1c(/C(Cc2ccccc2)=N/O)c2ccccc2n1C | n | n | n | n | n | n
Cc1ccc(-c2csc(NC(=S)NC(=O)c3cc4ccccc4o3)n2)cc1 | n | n | n | n | n | n
COc1cccc(CN2CCN(Cc3cc(OC)c(OC)cc3[N+](=O)[O-])CC2)c1 | 56.2µM | n | n | n | n | n
COC(=O)C1=C(C)N(c2cccc(Cl)c2)C(=O)C1 | n | u | n | n | n | n
COc1cc(Cl)c(C)cc1NC(=S)NN | 35.5µM | n | n | n | n | n
COc1ccc(-n2c(C)cc(/C=N/Nc3nnc(C)n3N)c2C)cc1 | 31.6µM | u | n | n | u | n
Cc1ccc(C=NNC(=O)c2cc(-c3cccnc3)nc3ccccc23)o1 | x | n | n | n | n | n
NC1=C(c2ccc(F)cc2)C(=O)CS1 | 79µM | n | n | n | u | n
Nc1cc(C(=O)O)c(N)c2c1C(=O)c1ccccc1C2=O | u | n | n | n | 8.9µM | u
CCN(CC)CCN(Cc1cc2cc(C)cc(C)c2[nH]c1=O)C(=S)NCc1ccco1 | n | n | n | n | n | n
COc1cc(/C=N/n2c(-c3ccc4c(c3)NC(=O)CO4)csc2=Nc2cccc(C)c2)ccc1O | n | n | n | n | n | n
CO/N=C(\C(=O)N[C@@H]1C(=O)N2C(C(=O)[O-])=C(C[n+]3cccc4c3CCCC4)CS[C@H]12)c1csc(N)n1 | x | x | x | x | x | 6.31µM
Cc1oc2c(c1C(=O)O)C(=O)c1ccccc1C2=O | u | n | n | n | n | n
O=C(NC1CCCC1)C(c1ccc(F)cc1)N(Cc1ccccc1Cl)C(=O)CCl (stereo not drawn) | n | 31.6µM | n | n | n | n
